Assay results: PubChem BioAssay AID1259343 (VanderVen Lab, College of Veterinary Medicine, Cornell …, 2017)
Out of some 6,200 compounds screened, about 2,900 (47%) were called active. Rule as the data show it: active = inhibition above about 50%; inactive = the rest. So high a share suggests a set chosen from earlier hits. The list shows a part of the results.

Experiment: Mycobacterium tuberculosis growth inhibition, primary screen (AID 1259343)
Conditions: inhibition: at 10 µM, hits give high values; outcome: 10 uM

| Structure (SMILES) | inhibition |
| --- | --- |
| COc1ccccc1OCCCN1C(=O)C2(OCCCO2)c2ccccc21 | 40.7% (inactive) |
| CCCCCCCCON1C(=O)C2C3C=CC(O3)C2C1=O (stereo not given) | 8.42% (inactive) |
| S=c1[nH]nc(SCc2c(Cl)cccc2Cl)s1 | 23.4% (inactive) |
| Cc1nc(C)c(CN2CCC(C(=O)Nc3ccc(Oc4ccccc4F)cc3)CC2)nc1C | 82.5% (active) |
| CCOc1cc(C=CC(=O)c2ccc(Cl)cc2)ccc1O | 54% (active) |
| O=C(NC(=S)NCCc1ccccc1)C1CCCCC1 | 68.9% (active) |
| CCCSc1nnc2c(n1)OC=Nc1ccc(Br)cc1-2 | 87.8% (active) |
| FC(F)(F)c1cccc(OCCCCn2cnc3ccccc32)c1 | 76.6% (active) |
| CC1CCC(C(C)C)c2[nH]nc(-c3ccccc3O)c21 (stereo not given) | 4.33% (inactive) |
| CC(C)c1cc(=O)[nH]c(-n2nc(-c3cccs3)cc2NC(=O)Cc2ccc(F)cc2)n1 | 6.65% (inactive) |
| Cc1cc(C)c2ccc(O)cc2n1 | 83.4% (active) |
| COc1cccc(-c2cc3c(Nc4ccc5c(c4)OCO5)nccc3n2C)c1 | 85.6% (active) |
| O=C(NC1CCCCC1)c1cnccn1 | 47.9% (inactive) |
| O=C(COc1ccccc1)NN=Cc1ccc(Br)cc1 | 89.4% (active) |
| COc1ccc(C(=O)N2CCC(C(=O)Nc3cccc(-c4cccc(Cl)c4)c3)CC2)o1 | 70.5% (active) |
| COCC(=O)Nc1nc2ccccc2n1C1CCCCC1 | 14.7% (inactive) |
| CS(=O)(=O)NCc1ccc(Oc2ccccc2F)c(F)c1 | 1.57% (inactive) |
| CC(C)CCC(=O)C(C#N)c1nnc(-c2ccccc2)n1C (stereo not given) | 85.2% (active) |
| CC(=O)Nc1cccc2c1NCCC2 | -0.59% (inactive) |
| COc1ccc(CC2CN(Cc3ccc(OC)c(F)c3)CCO2)cc1 (stereo not given) | 30.9% (inactive) |
| O=C(c1ccco1)N1CCCC2(CCCCC2)C1 | -18% (inactive) |
| O=S(=O)(NCc1ccc(F)cc1)c1ccc2c(c1)CCCC2 | 89.6% (active) |
| Cc1cc(CSc2nnc(-c3ccc(C(C)(C)C)cc3)o2)no1 | 85.8% (active) |
| O=C(CCc1nc(-c2ccncc2)no1)Nc1ccc(Oc2ccccc2)cc1 | 95.7% (active) |
| CCOC(=O)C1(Cc2ccc(Cl)cc2)CCN(C(=O)Nc2ccc(Cl)cc2C)CC1 | 1.06% (inactive) |
| CCc1cc(=O)[nH]c(-n2nc(C)cc2NC(=O)c2ccccc2)n1 | 102% (active) |
| CCNC(=O)CCC(=O)Nc1ccc(OC2CCCC2)c(F)c1 | 92.8% (active) |

| Structure (SMILES) | inhibition |
| --- | --- |
| CCOC(=O)c1sc(N)c(C(=O)OC)c1C | -1.92% (inactive) |
| C=CCN=c1scc(-c2ccc(OC(F)F)cc2)n1N=Cc1ccc[nH]1 | 46.4% (inactive) |
| CCOc1ccc(C(=O)Nc2cc(C)nn2-c2nc(C)c(CC)c(=O)[nH]2)cc1OCC | -21.9% (inactive) |
| Cc1csc(NC(=O)c2ccc(COc3cccc4c3OC(C)(C)C4)cc2)n1 | 92.8% (active) |
| COc1ccc(C(NC(=O)c2ccc(C)s2)C2CC2)cc1 (stereo not given) | 83.9% (active) |
| CSc1ccc(NC(=O)CC2(C(=O)O)CCCC2)cc1 | 85.9% (active) |
| CC(=O)C1=C(C(F)(F)F)N(C)C(=S)N(C)C1c1ccccc1 (stereo not given) | 70% (active) |
| CCCN1CCCc2cc(CCNS(=O)(=O)Cc3cccc(C)c3)ccc21 | 31.9% (inactive) |
| Clc1cccc(Cl)c1OCCOc1cccc2cccnc12 | 94.7% (active) |
| Cc1nc(COc2ccc(Oc3nccs3)cc2)oc1C | 80% (active) |
| COc1ccc(/C=C/CN2CCCC(CO)(Cc3cccc(Cl)c3)C2)cc1 (stereo not given) | inactive |
| CC(C)c1cc(C(=O)N2CCCC(C(=O)Nc3cccc(-c4ccc(F)cc4)c3)C2)on1 (stereo not given) | 83.1% (active) |
| CNC(=O)c1cc(Oc2ccc(NC(=O)Nc3ccc(Cl)c(C(F)(F)F)c3)c(F)c2)ccn1 | 34.8% (inactive) |
| c1cc(NC2CCCCCCC2)cc(-c2cnco2)c1 | 71.3% (active) |
| COc1ccc(-c2noc(Cn3ccc4cccnc43)n2)cc1 | 81.3% (active) |
| CCC(C)(C)C1CCC(NC(=O)c2ccnc(C)n2)CC1 (stereo not given) | 70.8% (active) |
| CC(C)c1ccc(-n2nnnc2SCC(N)=O)cc1 | 32.2% (inactive) |
| S=c1[nH]nc(SCC#Cc2ccccc2)s1 | 47.6% (inactive) |
| O=C(CCNc1ccc(-c2ccccc2)cc1)N1CCn2cncc2C1 | 92.2% (active) |
| CC1=CC(=O)c2c(O)cccc2C1=O | 102% (active) |
| O=C1c2ccccc2C(=O)C1c1ccnc2ccccc12 | -13.4% (inactive) |
| OC(c1ccc(Cl)cc1)c1ncc(-c2cccc(F)c2)[nH]1 (stereo not given) | 8.73% (inactive) |
| O=C(NCCc1c[nH]c2ccccc12)c1cn(Cc2ccccc2Cl)nn1 | 21.3% (inactive) |
| Cc1cnc(NC(=O)CCc2nc(C(C)(C)C)no2)s1 | -2.31% (inactive) |
| O=c1[nH]n(-c2ccc([N+](=O)[O-])cc2)c(=O)c2ccccc12 | 90% (active) |
| COc1ccc2cc(CN(C)c3ccc(C#N)cn3)ccc2c1 | 19.4% (inactive) |
| CCOC(=O)C1CCCN(C(=O)c2cc(-c3cccc(OC)c3)nc3cc(-c4ccccc4)nn23)C1 (stereo not given) | 1.82% (inactive) |

| Structure (SMILES) | inhibition |
| --- | --- |
| C=CCn1c(SCc2c(C)noc2C)nc2sc(C)c(C)c2c1=O | 30.8% (inactive) |
| CN(C(=O)Nc1nc2ccc(F)cc2s1)C1CCCc2ccccc21 (stereo not given) | 74.2% (active) |
| CCCc1cc(=O)[nH]c(-n2nc(C)cc2NC(=O)c2ccc(OC)cc2)n1 | -40.9% (inactive) |
| COc1ccc(NC(=O)CCc2ccccc2C#N)cc1 | 27.5% (inactive) |
| OCC1(Cc2ccccc2Cl)CCN(CC#Cc2ccccc2)CC1 | 83.9% (active) |
| c1cnc(NCc2cccnc2N2CCc3ccccc3C2)nc1 | 36.6% (inactive) |
| S=P(NN=C1CCSC1)(c1ccccc1)c1ccccc1 | 62.1% (active) |
| Cc1oc(-n2cccc2)c(C#N)c1C(=O)OCc1cc(=O)n2c(C)csc2n1 | -7.14% (inactive) |
| CN(C)CCCNc1ncnc2c1c(-c1ccccc1)cn2-c1ccc(Br)cc1 | 97.2% (active) |
| COc1cc(C=Nc2ccc3ncccc3c2)cc(OC)c1OC | -5.15% (inactive) |
| c1ccc2oc(CN3CCC(c4nc5ccccc5s4)CC3)nc2c1 | -16% (inactive) |
| O=C(O)CCC1NCC2CC1CN1CCCCC21 (stereo not given) | 1.66% (inactive) |
| CC(C)(C)c1csc(-c2cccc(OCC(N)=O)c2)n1 | 35.2% (inactive) |
| O=C(Nc1nnc(SCCc2ccccc2)s1)C1CCCCC1 | 3.18% (inactive) |
| CC(NC(=O)c1cccs1)c1ccc(C(F)(F)F)cc1 (stereo not given) | 69.9% (active) |
| O=C(/C=C(\O)c1ccccc1)c1ccccc1O | 100% (active) |
| CCC(C)NC(=O)c1cnc(N2CCN(c3ccccc3[N+](=O)[O-])CC2)nc1OC (stereo not given) | 2.36% (inactive) |
| COCC1CCCN(c2nncc(-c3ccc(Cl)cc3)n2)C1 (stereo not given) | 9.94% (inactive) |
| CN(Cc1nnc(-c2ccc(F)cc2)o1)C1C2CCOC2C1(C)C (stereo not given) | 21.1% (inactive) |
| CCCc1cc(=O)[nH]c(-n2nc(C)cc2NC(=O)c2cccc(C(F)(F)F)c2)n1 | 91.4% (active) |
| CS(=O)(=O)Nc1ccc(/C=C/C(=O)NCCc2cccc(F)c2)cc1 | 52.3% (active) |
| Nc1cnn(Cc2ccc(Br)cc2)c1 | 94.8% (active) |
| O=C(NC1CCN(c2ccccc2C(=O)NCc2ccc(F)cc2)CC1)c1ccc(C(F)(F)F)cc1 | -29.8% (inactive) |
| CCOC(C)c1nc(CSc2ncnc3c2cnn3C)cs1 (stereo not given) | 40% (inactive) |
| Cc1cnc(NC(=O)c2ccc(N(C)C3CCCCC3)cc2)s1 | 45.9% (inactive) |
| CC(C)c1nnc2sc(C3CCc4ccccc4C3)nn12 (stereo not given) | 43.3% (inactive) |
| O=C(NCCC1CC2CCC1C2)c1ccc(N2CCOCC2)nc1 (stereo not given) | 5.89% (inactive) |

| Structure (SMILES) | inhibition |
| --- | --- |
| O=C(NCCc1cccs1)C(=O)NCc1cccc(F)c1 | 45.4% (inactive) |
| COc1ccc(C(N)c2csc(Nc3nncc4ccccc34)n2)cc1 (stereo not given) | 57.6% (active) |
| CCOc1c(Br)cc(C=CC(=O)c2ccc(F)cc2)cc1OC | -23.1% (inactive) |
| CCCCCOc1ccc(Nc2cc(-c3cccc(N)c3)ncn2)cc1 | 5.27% (inactive) |
| Fc1ccc(-c2noc3nc(NC4CC4)ccc23)cc1 | 92.9% (active) |
| CC(C)(C)C(=O)NC(=S)NC1=CC2N=C(c3ccncc3)OC2C=C1 (stereo not given) | 54.2% (active) |
| Nc1nnc(SCC2CC2)s1 | 86.5% (active) |
| O=c1[nH]c2c(Cl)c(Cl)c(Cl)cc2o1 | 31.7% (inactive) |
| Cc1cccc(C)c1OC1CN(C(=O)C(=O)c2ccco2)C1 | 45.6% (inactive) |
| CC1CCCCC1NC(=O)Cn1ccc(C(F)(F)F)n1 (stereo not given) | 94.9% (active) |
| Cc1c(/C=C/c2ccc(Br)cc2F)n[nH]c(=O)c1C#N | 67% (active) |
| Cc1c(C(=O)O)cnn1-c1ccc(Br)cc1 | 39.2% (inactive) |
| Cc1ccccc1OCC(=O)N1CCOC(COCc2ccccc2F)C1 (stereo not given) | 72.4% (active) |
| CCCCCc1ccc(NC(=O)CCN2CCSC2=O)cc1 | 99% (active) |
| COc1ccccc1OCC(=O)N1CCC(Oc2nc3c(C)cccc3s2)CC1 | 20.8% (inactive) |
| Cc1cc(NC(=O)c2cccs2)n(-c2nc(C)c(C)c(=O)[nH]2)n1 | 98.8% (active) |
| CCN(C(=O)c1cccc(Br)c1C)c1ccccc1 | -6.9% (inactive) |
| Cc1ccc(CSc2nc(CC(=O)NC3CCCCC3)cs2)cc1 | 81.7% (active) |
| CCN=c1scc(-c2ccc(OC(F)F)cc2)n1N=Cc1ccc2c(c1)OCO2 | -4.29% (inactive) |
| O=S(=O)(Nc1ccc(F)c(F)c1)c1ccc(Cl)c(Cl)c1 | 17.1% (inactive) |
| O=C(c1ccc(N2CCCCC2)c([N+](=O)[O-])c1)N1CCc2ccccc21 | 23.8% (inactive) |
| CC(=NNC(=S)NC(C)C)c1cccs1 | 104% (active) |
| C/C(=C\c1ccco1)CN1CCN(c2nc3cc(C)ccc3o2)CC1 | 94.4% (active) |
| CCC(=NNc1ccnc2cc(Cl)ccc12)c1ccccc1 | 93.9% (active) |
